Each structure is given as a SMILES string. Hit rate of the full screen: of about 67,000 compounds, about 300 (0.45%) showed an effect of 50% or more. The full list was thinned out, with strong results kept by preference.

This assay deals with Polyketide synthase Pks13 (Mycobacterium tuberculosis (strain ATCC 25618 / H37Rv)) (UniProt I6X8D2). Briefly: Mycobacterium tuberculosis Polyketide synthase 13 Thioesterase (PKS13). To be noted: 30 µM. Format: functional. Details: scale not given: in the data most compounds retested in dose-response had high values.
Chain of Polyketide synthase Pks13 (Mycobacterium tuberculosis (strain ATCC 25618 / H37Rv)) (I6X8D2 whole entry): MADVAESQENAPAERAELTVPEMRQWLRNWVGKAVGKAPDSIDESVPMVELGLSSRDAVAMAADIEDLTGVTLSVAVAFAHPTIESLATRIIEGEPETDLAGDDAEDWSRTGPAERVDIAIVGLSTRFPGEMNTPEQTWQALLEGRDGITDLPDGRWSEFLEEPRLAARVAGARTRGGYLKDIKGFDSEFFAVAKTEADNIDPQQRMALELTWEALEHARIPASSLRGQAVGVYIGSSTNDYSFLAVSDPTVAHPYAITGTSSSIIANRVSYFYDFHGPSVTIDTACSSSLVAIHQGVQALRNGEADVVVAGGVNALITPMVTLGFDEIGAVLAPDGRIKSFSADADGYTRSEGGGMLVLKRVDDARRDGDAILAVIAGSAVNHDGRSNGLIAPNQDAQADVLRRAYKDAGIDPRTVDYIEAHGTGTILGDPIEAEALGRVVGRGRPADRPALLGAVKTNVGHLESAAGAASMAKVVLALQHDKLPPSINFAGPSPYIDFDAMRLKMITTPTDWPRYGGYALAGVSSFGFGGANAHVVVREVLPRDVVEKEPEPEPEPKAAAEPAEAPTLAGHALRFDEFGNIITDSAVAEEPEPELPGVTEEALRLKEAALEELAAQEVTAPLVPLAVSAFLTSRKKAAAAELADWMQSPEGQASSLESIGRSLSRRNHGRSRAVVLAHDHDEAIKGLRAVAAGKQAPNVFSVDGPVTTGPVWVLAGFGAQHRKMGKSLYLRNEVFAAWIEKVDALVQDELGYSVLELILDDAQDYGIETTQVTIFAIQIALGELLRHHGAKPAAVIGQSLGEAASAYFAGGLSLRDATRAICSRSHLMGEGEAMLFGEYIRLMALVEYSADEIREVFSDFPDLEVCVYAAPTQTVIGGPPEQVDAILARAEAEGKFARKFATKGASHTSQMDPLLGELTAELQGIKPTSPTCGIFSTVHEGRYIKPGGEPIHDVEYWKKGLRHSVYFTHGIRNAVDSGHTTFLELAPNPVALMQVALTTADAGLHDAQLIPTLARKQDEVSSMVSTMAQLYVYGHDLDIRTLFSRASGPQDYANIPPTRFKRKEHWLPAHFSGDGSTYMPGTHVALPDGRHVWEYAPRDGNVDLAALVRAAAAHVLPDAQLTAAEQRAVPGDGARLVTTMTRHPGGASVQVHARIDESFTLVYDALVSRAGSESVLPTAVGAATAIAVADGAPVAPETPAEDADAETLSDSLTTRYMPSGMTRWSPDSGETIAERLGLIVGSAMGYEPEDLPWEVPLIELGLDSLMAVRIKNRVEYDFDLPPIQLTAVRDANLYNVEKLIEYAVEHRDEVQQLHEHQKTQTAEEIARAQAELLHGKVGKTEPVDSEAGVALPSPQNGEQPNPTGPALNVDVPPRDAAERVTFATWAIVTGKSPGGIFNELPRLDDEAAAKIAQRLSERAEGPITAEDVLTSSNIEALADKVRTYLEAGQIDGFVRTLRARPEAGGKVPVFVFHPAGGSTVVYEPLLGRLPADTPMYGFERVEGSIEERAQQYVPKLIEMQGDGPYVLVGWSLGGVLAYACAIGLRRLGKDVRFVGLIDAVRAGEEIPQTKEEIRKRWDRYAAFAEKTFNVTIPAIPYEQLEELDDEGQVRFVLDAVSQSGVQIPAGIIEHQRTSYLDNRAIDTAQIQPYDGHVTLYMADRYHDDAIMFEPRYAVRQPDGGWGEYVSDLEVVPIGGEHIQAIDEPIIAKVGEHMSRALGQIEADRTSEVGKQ
Consider `OCC1(CCOc2ccccc2)CCN(c2ccc(Cl)cn2)CC1`, for which the Percent Effect is 43.4%.

In the case of `O=C(c1cc(F)cc(F)c1)N1C[C@H]2CNC[C@H]2C1`, the Percent Effect was -29.4%.

Consider `O=C(CC1CC1)N1C[C@H]2CN(CC3CC3)C(=O)[C@H]2C1`, for which the Percent Effect is -22.1%.

Turning to `CCCOC(=O)N1CCc2cccc(S(=O)(=O)N3CCOCC3)c2C1`, the Percent Effect is -4.05%.

As to `CCOc1c(Cl)cc(/C=C/c2ncc(C(=O)O)s2)cc1OC`, the Percent Effect is 23.8%.

For `CC(=O)N1CCN2C(=O)N(Cc3ccc(F)cc3)C[C@H]2C1`, the Percent Effect amounted to -33.1%.

`CCOCC(=O)N1C[C@H]2CN(CC3CC3)C(=O)[C@H]2C1`: the Percent Effect is -37.5%.

Turning to `CCS(=O)(=O)N1C[C@H]2CC[C@](O)(c3ccc(C)cc3)[C@H]2C1`, the Percent Effect worked out at 8.05%.

Regarding `NS(=O)(=O)Cc1ccc(CNc2cncc(-n3cccn3)n2)cc1`, the Percent Effect was 133%.

As for `CC(=O)N1N=C(c2ccco2)OC1C(=O)NCCc1ccc(O)cc1` (stereo unspecified), the Percent Effect was 8.81%.

Take `CCS(=O)(=O)N1CC[C@H]2O[C@H](c3nnc(C)o3)CC[C@H]21`: the Percent Effect is -8.23%.

For the molecule `NC(=O)C1CCCN1C(=O)c1cc(C2CC2)nc2ccc(F)cc12` (stereo unspecified), the Percent Effect was -9.51%.

For the molecule `COc1ccc(-c2cc(C3CC3)c(C#N)c(N)n2)cc1F`, the Percent Effect was -126%.

As for `O=C(COC[C@H]1CC[C@H]2[C@H](CCN2c2ncccn2)O1)N1CCCC1`, the Percent Effect stood at -9.39%.

On to `CN1CCCC(N2CCN(c3nc4ccccn4c3C#N)CC2)C1` (stereo unspecified), for which the Percent Effect was 15.1%.

For `CNC(=O)c1cc2c(nc1NCC1CC1)CCNCC2`, the Percent Effect was 81.7%.

Regarding `CN(CCC(F)(F)F)C(=O)c1nc(S(C)(=O)=O)n2ccccc12`, the Percent Effect worked out at -23%.

With `c1ccc2oc(CCCN3CCCCC3Cn3cncn3)nc2c1` (stereo unspecified), the Percent Effect is 58.4%.

For `Nc1cc(C(=O)NCC2CCN(Cc3ccncc3F)C2)ccn1` (stereo unspecified), the Percent Effect turned out to be 141%.

As to `COCC(=O)NC[C@H]1C[C@@H]2CCN1C[C@@H]2CN1CCc2ccccc2C1`, the Percent Effect turned out to be -21.5%.

Turning to `CC(C)=CCN1C[C@H]2CC[C@@H]1CN(C(=O)c1c[nH]c(=O)c(Cl)c1)C2`, the Percent Effect was -3.37%.

As for `CN(C)C(=O)CO[C@H]1CN(Cc2ccsc2)[C@@H]2COC[C@H]12`, the Percent Effect was -4.76%.

For the molecule `Cc1ccc(C(=O)N2C[C@H](OCc3cccnc3)[C@H]3COC[C@H]32)cn1`, the Percent Effect was -11.8%.

With `Cc1cc(C)n(CCN(C)c2ccc(-c3nc(C4CC4)no3)cn2)n1`, the Percent Effect is 0.156%.

Take `c1ccc(N2CCOCC3(CCCN(c4nccs4)C3)C2)nc1` (stereo unspecified): the Percent Effect was found to be 66%.

Regarding `Cc1ccc(N2C[C@@H]3OCCN(CC4CC4)[C@@H]3C2)nn1`, the Percent Effect is 0.27%.

Take `O=C1[C@@H]2CCN(Cc3ccoc3)C[C@@H]2OCCN1c1cccnc1`: the Percent Effect is -7.12%.

Turning to `CCOc1ccc(NC2CCN(CC(F)(F)F)C2=O)cc1C` (stereo unspecified), the Percent Effect worked out at 7.36%.

Turning to `CNc1ncc(CN(C)C(=O)c2cccc(-n3cnnc3)c2)cn1`, the Percent Effect is -1.45%.

On to `CCOc1cccc(NS(=O)(=O)c2cc(C(=O)O)cs2)c1`, for which the Percent Effect is 0.586%.

With `Cn1nc(C2CCNC2)c2c(C(=O)NCC(F)(F)F)cc(C3CC3)nc21` (stereo unspecified), the Percent Effect was -7.7%.

As to `Cn1ccc(C(=O)NCc2cccc(N3CCCCC3=O)c2)cc1=O`, the Percent Effect was found to be 14.5%.

For the molecule `Cc1cnc(N2CCN3C[C@H](OCc4ccccn4)C[C@H]3C2)nc1`, the Percent Effect was -24.2%.

`CC1(c2[nH]ncc2C(N)=O)CCN(c2ncccn2)CC1`: the Percent Effect amounted to -9.79%.

As for `COc1cccc(-c2ccnc3nc(N4CCCCC4)[nH]c(=O)c23)c1`, the Percent Effect stood at -83.6%.

As for `Cc1cc(N2CCCC2c2cnccn2)ncn1` (stereo unspecified), the Percent Effect came out at -32.2%.

Turning to `COc1cc2nc(NCc3cc(C)on3)nc(N)c2cc1OC`, the Percent Effect was found to be 78.9%.

On to `OCC1(CCOc2ccccc2)CCCN(c2ccc(Cl)cn2)C1` (stereo unspecified), for which the Percent Effect was found to be 56.5%.

With `O=C1N(C2CCCCC2)C[C@H]2CN(C3CCC3)CCN12`, the Percent Effect is 5.32%.

Consider `Cc1cccc(-c2ccc(C(=O)NCC3CCOC3)c(=O)[nH]2)c1` (stereo unspecified), for which the Percent Effect was -6.84%.

As for `NC(=O)C1CCN(c2cncc(-n3cccn3)n2)CC1`, the Percent Effect worked out at 9.01%.

On to `CN(C)C(=O)CN1C[C@@H]2CC[C@H](C1)N(Cc1ccccc1OCCO)C2`, for which the Percent Effect is -4.8%.

With `Cc1nnc([C@H]2CC[C@@H]3[C@@H](CCN3CC3CCOCC3)O2)o1`, the Percent Effect was -25.5%.

On to `Cc1cnc(N2C[C@@H]3CCN(CC4CC4)C(=O)[C@H]3C2)nc1`, for which the Percent Effect was -1.64%.

For the molecule `COc1ccsc1C(=O)Nc1cc(Cl)c(=O)n(C)c1`, the Percent Effect is -16.3%.

Turning to `CN(Cc1ccc(N2CCCCC2)cc1)Cc1noc(C(C)(C)C)n1`, the Percent Effect stood at 85.2%.

As for `COc1cccc(-c2noc(-c3ccc(NCC(C)O)nc3)n2)c1OC` (stereo unspecified), the Percent Effect was 30.5%.

For the molecule `Cc1ccc2cc(CNCCCN3CCOCC3)c(=O)[nH]c2c1C`, the Percent Effect turned out to be 62.3%.

Consider `CN(C)[C@H]1C[C@@H](Cc2cc(-c3ccc(F)cc3)on2)C1(C)C`, for which the Percent Effect is -26.6%.

Consider `O=C(NCc1ccc2c(c1)OCCO2)N1CCC(CO)CC1`, for which the Percent Effect is 52.7%.

As to `c1cncc(OC[C@@]23CCO[C@@H]2CCN(Cc2cccs2)C3)c1`, the Percent Effect came out at 12.4%.

For the molecule `CC(=O)NC[C@@]1(COc2cnccn2)C[C@@H](O)[C@@H](O)C1`, the Percent Effect was -8.58%.

Turning to `O=c1[nH]c(NC2CCCC2)nc2nccc(-c3ccsc3)c12`, the Percent Effect was 43%.

For the molecule `CN(C)S(=O)(=O)N1CC[C@]2(O)CCN(c3ncccn3)C[C@@H]2C1`, the Percent Effect was 5.3%.

Regarding `CC1(NC(=O)Cc2csc(-c3ccccc3Cl)n2)CCS(=O)(=O)C1` (stereo unspecified), the Percent Effect is -7.78%.

Turning to `O=C1CO[C@H]2CN(C3CCOCC3)C[C@H]2N1Cc1ccncc1`, the Percent Effect is -35.6%.

With `Cc1ccc(C)c(-n2ncc(C(=O)NCC3COC(C)(C)O3)c2N)c1` (stereo unspecified), the Percent Effect was 66.6%.

With `O=C(CC1CC1)N1C[C@H]2CCN[C@H]2C1`, the Percent Effect amounted to 1.79%.

In the case of `CCc1[nH]c2c(CNc3nc(C)cc(NC)n3)cc(C)cc2c1C`, the Percent Effect was found to be 146%.

For the molecule `CN(C)C(=O)c1cc(-c2cnc(N)nc2)nc2cc(F)ccc12`, the Percent Effect is -19.1%.

For the molecule `Cc1nccc([C@@H]2C[C@@H]3CCN(Cc4cccs4)C[C@H]3O2)n1`, the Percent Effect is -9.54%.

As for `COc1ccc(-c2ccnc3nc(N4CCCC4)[nH]c(=O)c23)cc1OC`, the Percent Effect is -15.2%.

For `CN(C)c1cnn(Cc2nc3ccccc3n2C)c(=O)c1`, the Percent Effect was -19.4%.

In the case of `O=C(Cc1cnccn1)N1C[C@H]2CC[C@@H]1CN(Cc1cscn1)C2`, the Percent Effect amounted to -24.8%.

As for `CC(=O)NCC(=O)N1C[C@H](OCc2cccnc2)[C@H]2COC[C@H]21`, the Percent Effect is -10.5%.

Regarding `c1coc(CN2C[C@@H]3CCCO[C@@H]3[C@H](N3CCCC3)C2)c1`, the Percent Effect is -16.1%.

For `CCN(CC)C(=O)c1nnc2ccc(N3CCOCC3)cc2n1`, the Percent Effect was determined as 51.7%.

Consider `CC(C)OCc1ncn2c1CN(Cc1cccs1)CCC2`, for which the Percent Effect is -19.5%.

Regarding `Cc1cc(-c2cnn(CCNC(=O)c3snnc3C)c2C2CC2)on1`, the Percent Effect stood at 90.2%.

On to `Cn1cc(NC(=O)c2cc[nH]n2)cc(Cl)c1=O`, for which the Percent Effect worked out at 70.5%.

`c1ccc2oc(CCCN3CCCC3Cn3cncn3)nc2c1` (stereo unspecified): the Percent Effect came to -10.8%.
